Experiments:
Assay type in all cases: functional
[1] = test system: Plasmodium falciparum; test: GSK_TCMDC: Inhibition of Plasmodium falciparum 3D7 in whole red blood cells, using parasite LDH activity as an index of growth. Test compounds present at 2uM
[2] = test system: Plasmodium falciparum; test: GSK_TCMDC: Inhibition of Plasmodium falciparum Dd2 in whole red blood cells, using parasite LDH activity as an index of growth. Test compounds present at 2uM
[3] = test system: HepG2; test: GSK_TCMDC: Percent inhibition of human HepG2 cell line. Test compounds present at 10uM.

Q: `O=C(N[C@H]1CCN(Cc2ccc(OCCCN3CCCCC3)cc2)C1)c1cc(Cl)cc(Cl)c1` was tested. Which Inhibition [1] did it give?
A: The Inhibition was 99%.

Q: And the Inhibition [2]?
A: Its Inhibition is 35%.

Q: What about the Inhibition [3] of the same compound?
A: Its Inhibition is 13%.

Q: `CC(C)CC1c2[nH]c3ccccc3c(=O)c2CN1C(=O)OC(C)(C)C` (stereo unspecified) was tested. Which Inhibition [1] did it give?
A: The Inhibition was 97%.

Q: What about the Inhibition [2] of the same compound?
A: The Inhibition was 96%.

Q: And the Inhibition [3]?
A: Its Inhibition is 2%.

Q: `NCc1ccc(CNCc2cccc(-c3cccc(-c4nc5cc(F)ccc5[nH]4)c3)c2)cc1.O=C(O)C(F)(F)F` was tested. Which Inhibition [1] did it give?
A: Its Inhibition is 100%.

Q: And the Inhibition [2]?
A: The Inhibition was 34%.

Q: And the Inhibition [3]?
A: The Inhibition was 15%.

Q: Which results are given for `O=C(CCn1c2ccccc2c2ccccc21)NN=Cc1ccco1`?
A: Inhibition [1]: 96%; Inhibition [2]: 0%; Inhibition [3]: 6%

Q: For `Cc1c(CN2CCC(N3CCC(C(=O)NC4CC4)CC3)CC2)[nH]c2c(Cl)cccc12`, which Inhibition [1] is on record?
A: The Inhibition was 92%.

Q: What about the Inhibition [2] of the same compound?
A: Its Inhibition is 3%.

Q: What about the Inhibition [3] of the same compound?
A: Its Inhibition is 22%.

Q: What does the source list for `CCCCc1cc(NC2CCN(C)CC2)nc(Nc2ccccc2)n1`?
A: Inhibition [1]: 100%; Inhibition [2]: 29%; Inhibition [3]: 7%

Q: What does the source list for `O=C(Nc1cccc(CN2CCCN(CC3CC3)CC2)c1)c1ccc(-c2ccccc2)cc1.O=C(O)C(F)(F)F`?
A: Inhibition [1]: 96%; Inhibition [2]: 5%; Inhibition [3]: 15%

Q: What does the source list for `CC12CCC(=O)N1C(C(=O)Nc1cccc(C(=O)Nc3cccc(C(F)(F)F)c3)c1)CS2` (stereo unspecified)?
A: Inhibition [1]: 92%; Inhibition [2]: 89%; Inhibition [3]: 6%

Q: For `Cl.c1cc(CNC2Cc3ccccc3C2)cc(-c2cnc(N3CCNCC3)nc2)c1`, which Inhibition [1] is on record?
A: Its Inhibition is 93%.

Q: What about the Inhibition [2] of the same compound?
A: Its Inhibition is 65%.

Q: What about the Inhibition [3] of the same compound?
A: The Inhibition was 43%.

Q: Which results are given for `CCN(CC(C)O)C(=O)c1ccc(-c2cccc(-c3nc4cccc(C)c4[nH]3)c2)cc1` (stereo unspecified)?
A: Inhibition [1]: 100%; Inhibition [2]: 32%; Inhibition [3]: 28%

Q: Which Inhibition [1] does the source give for `Cc1ccc(-n2cc(CNCCCn3ccnc3)c(-c3cccc(C)c3)n2)cc1` here?
A: Its Inhibition is 99%.

Q: What about the Inhibition [2] of the same compound?
A: The Inhibition was 36%.

Q: And the Inhibition [3]?
A: Its Inhibition is 9%.

Q: How did the Inhibition [1] turn out when `CN1CCN(c2cc3c(cc2Cl)CCN3C(=O)Cc2ccc(Cl)c(NC(=O)Nc3cccc(C#N)c3)c2)CC1` was run?
A: Its Inhibition is 99%.

Q: What about the Inhibition [2] of the same compound?
A: The Inhibition was 40%.

Q: What about the Inhibition [3] of the same compound?
A: Its Inhibition is 0%.

Q: What does the source list for `CCN(CC)CCNc1nc(C=Cc2ccc(Cl)cc2)nc2cc3ccccc3cc12`?
A: Inhibition [1]: 100%; Inhibition [2]: 99%; Inhibition [3]: 83%

Q: Which results are given for `O=C(NC1CCN(Cc2ccc3c(c2)OCCO3)CC1)c1ccc(-c2cccc(Cl)c2)s1.O=C(O)C(F)(F)F`?
A: Inhibition [1]: 93%; Inhibition [2]: 9%; Inhibition [3]: 46%

Q: How did the Inhibition [1] turn out when `O=C(Nc1cccc(CN2CCCN(Cc3ccc(O)cc3)CC2)c1)c1cccc(Cl)c1.O=C(O)C(F)(F)F` was run?
A: The Inhibition was 96%.

Q: And the Inhibition [2]?
A: Its Inhibition is 41%.

Q: What about the Inhibition [3] of the same compound?
A: Its Inhibition is 10%.

Q: How did the Inhibition [1] turn out when `CC(C)(C)c1cc(C(=O)N2CCC(c3ccccn3)CC2)n(Cc2ccccc2)n1` was run?
A: Its Inhibition is 96%.

Q: What about the Inhibition [2] of the same compound?
A: Its Inhibition is 90%.

Q: And the Inhibition [3]?
A: Its Inhibition is 3%.

Q: `COc1ccc(-c2cc(C(=O)N[C@@H](CC3CCCCC3)C(=O)NCCN3CCCCC3)ccc2O)cc1` was tested. Which Inhibition [1] did it give?
A: Its Inhibition is 98%.

Q: And the Inhibition [2]?
A: The Inhibition was 72%.

Q: What about the Inhibition [3] of the same compound?
A: Its Inhibition is 3%.

Q: Which Inhibition [1] does the source give for `O=C(Nc1cccc(-c2nn3ccccc3c2-c2ccnc(Nc3ccccc3)n2)c1)c1c(F)cccc1F` here?
A: Its Inhibition is 98%.

Q: And the Inhibition [2]?
A: The Inhibition was 98%.

Q: What about the Inhibition [3] of the same compound?
A: Its Inhibition is 69%.

Q: `c1cc(Cc2ccc(Nc3c4ccccc4nc4ccccc34)cc2)cc(Nc2c3ccccc3nc3ccccc23)c1` was tested. Which Inhibition [1] did it give?
A: Its Inhibition is 100%.

Q: What about the Inhibition [2] of the same compound?
A: Its Inhibition is 100%.

Q: And the Inhibition [3]?
A: The Inhibition was 91%.

Q: How did the Inhibition [1] turn out when `CCCCCCCCc1c(C)[nH]c(C)c(Cl)c1=O` was run?
A: The Inhibition was 96%.

Q: What about the Inhibition [2] of the same compound?
A: Its Inhibition is 95%.

Q: And the Inhibition [3]?
A: Its Inhibition is 0%.

Q: `CCCCNCC(O)COc1ccccc1-c1ccc(N/N=C/c2cccc3ccccc23)nn1` (stereo unspecified) was tested. Which Inhibition [1] did it give?
A: The Inhibition was 99%.

Q: And the Inhibition [2]?
A: The Inhibition was 8%.

Q: And the Inhibition [3]?
A: Its Inhibition is 38%.

Q: How did the Inhibition [1] turn out when `CC(C)Cc1nc(N)nc(N)c1-c1ccc(Cl)cc1` was run?
A: The Inhibition was 96%.

Q: What about the Inhibition [2] of the same compound?
A: The Inhibition was 3%.

Q: What about the Inhibition [3] of the same compound?
A: Its Inhibition is 5%.

Q: For `O=C(Cc1cccc(O)c1)Nc1ccc(-c2cccc(-c3nc4cc(C(F)(F)F)ccc4[nH]3)c2)cc1`, which Inhibition [1] is on record?
A: Its Inhibition is 86%.

Q: What about the Inhibition [2] of the same compound?
A: The Inhibition was 1%.

Q: And the Inhibition [3]?
A: The Inhibition was 14%.

Q: What does the source list for `CC1CCC(NCc2c(O)ccc3ccccc23)CC1.Cl` (stereo unspecified)?
A: Inhibition [1]: 95%; Inhibition [2]: 77%; Inhibition [3]: 13%

Q: Which Inhibition [1] does the source give for `Oc1cc(Nc2ccnc3cc(I)ccc23)ccc1F` here?
A: The Inhibition was 99%.

Q: What about the Inhibition [2] of the same compound?
A: Its Inhibition is 99%.

Q: What about the Inhibition [3] of the same compound?
A: Its Inhibition is 0%.

Q: `O=C(Nc1ccc(Br)cc1)N(CCN1CCOCC1)CC(O)COc1ccc(Cl)c(F)c1.O=C(O)C(F)(F)F` (stereo unspecified) was tested. Which Inhibition [1] did it give?
A: The Inhibition was 98%.

Q: What about the Inhibition [2] of the same compound?
A: The Inhibition was 30%.

Q: And the Inhibition [3]?
A: Its Inhibition is 3%.

Q: For `O=C(/C=C/c1ccccc1Cl)Nc1ccc(Br)c(OCCN2CCC(O)(c3ccccc3)CC2)c1.O=C(O)C(=O)O`, which Inhibition [1] is on record?
A: The Inhibition was 100%.

Q: What about the Inhibition [2] of the same compound?
A: Its Inhibition is 85%.

Q: What about the Inhibition [3] of the same compound?
A: Its Inhibition is 39%.

Q: `Cc1ccc(NC(=O)Nc2cccc(Cl)c2)cc1-c1ccc(C(=O)Nc2ccncc2)cc1` was tested. Which Inhibition [1] did it give?
A: Its Inhibition is 97%.

Q: And the Inhibition [2]?
A: The Inhibition was 49%.

Q: And the Inhibition [3]?
A: The Inhibition was 67%.

Q: Which Inhibition [1] does the source give for `CC(=O)Nc1ncc(C(=O)Nc2cccc(-c3cccc(-c4nc5cccc(C)c5[nH]4)c3)c2)s1` here?
A: The Inhibition was 94%.

Q: And the Inhibition [2]?
A: The Inhibition was 64%.

Q: And the Inhibition [3]?
A: Its Inhibition is 15%.

Q: With `CC[C@H](C)CNC(=O)c1cncc(-c2cccc(CN(C)C3CCN(C)CC3)c2)c1.O=C(O)C(F)(F)F` as the compound, how does the Inhibition [1] read?
A: Its Inhibition is 100%.

Q: What about the Inhibition [2] of the same compound?
A: Its Inhibition is 59%.

Q: And the Inhibition [3]?
A: The Inhibition was 9%.

Q: With `CN(C)Cc1cccc(-c2ccc(NC(=O)c3ccc4c(=O)n(Cc5ccoc5)cnc4c3)cc2)c1` as the compound, how does the Inhibition [1] read?
A: Its Inhibition is 98%.

Q: And the Inhibition [2]?
A: Its Inhibition is 9%.

Q: And the Inhibition [3]?
A: The Inhibition was 54%.

Q: Which Inhibition [1] does the source give for `Nc1nc(N)c2cc(Sc3ccc4ccccc4c3)ccc2n1` here?
A: Its Inhibition is 95%.

Q: What about the Inhibition [2] of the same compound?
A: Its Inhibition is 92%.

Q: What about the Inhibition [3] of the same compound?
A: Its Inhibition is 66%.

Source: ChEMBL document CHEMBL1157539, “Thousands of chemical starting points for antimalarial lead identification” (Nature, 2010)
